The record followed here is the supplement of paper PMC3334620.

In all, about 33,000 sequences were measured (“E-score (-0.5 to 0.5)”: median about -0.041, highest 2% from about 0.37 on). Only a selection was taken, and the highest values are over-represented in it overall.

The assay has as its target T1, Ecm22 (UniProt Q05958).
T1 sequence: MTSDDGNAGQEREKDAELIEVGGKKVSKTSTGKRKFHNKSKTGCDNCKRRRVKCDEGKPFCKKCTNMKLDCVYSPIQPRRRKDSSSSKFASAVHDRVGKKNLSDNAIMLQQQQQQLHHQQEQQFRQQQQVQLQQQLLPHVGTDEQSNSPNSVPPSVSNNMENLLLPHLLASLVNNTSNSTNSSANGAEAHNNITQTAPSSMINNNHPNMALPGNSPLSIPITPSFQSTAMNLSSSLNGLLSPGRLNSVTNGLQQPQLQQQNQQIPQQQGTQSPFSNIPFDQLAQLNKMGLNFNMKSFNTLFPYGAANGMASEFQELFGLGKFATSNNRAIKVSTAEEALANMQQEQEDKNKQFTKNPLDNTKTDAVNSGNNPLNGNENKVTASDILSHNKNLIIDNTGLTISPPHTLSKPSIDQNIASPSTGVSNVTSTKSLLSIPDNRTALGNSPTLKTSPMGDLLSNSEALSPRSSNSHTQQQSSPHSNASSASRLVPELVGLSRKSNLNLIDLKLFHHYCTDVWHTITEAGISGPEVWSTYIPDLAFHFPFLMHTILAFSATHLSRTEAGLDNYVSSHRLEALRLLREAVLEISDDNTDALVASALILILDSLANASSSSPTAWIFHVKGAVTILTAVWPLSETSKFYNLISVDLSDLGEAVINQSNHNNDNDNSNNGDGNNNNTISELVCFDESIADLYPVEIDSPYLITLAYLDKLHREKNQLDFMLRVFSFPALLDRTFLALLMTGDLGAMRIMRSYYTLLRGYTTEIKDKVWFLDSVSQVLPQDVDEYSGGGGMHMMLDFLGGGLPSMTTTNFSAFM
Put plainly: PBM E-score (8-mer binding enrichment) (E-score (-0.5 to 0.5)); higher = stronger / more preferred TF binding. The note with it: protein concentration: 200 nM; construct: GST-full length. As for the experimental part:
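Universal 'all 10-mer' protein binding microarrays (Agilent AMADID 015681) probed with GST-tagged S. cerevisiae TFs (full-length or DBD) made by in vitro transcription/translation (PURExpress), about 100-200 nM. Bound TF was detected with fluorescent anti-GST. Each ungapped 8-mer (which stands for itself and its reverse complement) is scored by the PBM enrichment score (E-score), a modified Wilcoxon-Mann-Whitney statistic from -0.5 to +0.5, computed with the Universal PBM Analysis Suite. Scale: above 0.35 generally sequence-specific binding.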
Take AGTACCAC: the “PBM E-score” value is 0.0416.

CAGATATC: the “PBM E-score” value stood at -0.0887.

For the sequence ACCAGCTA, the “PBM E-score” value turned out to be -0.0229.

On to CGAGTCAC, for which the “PBM E-score” value amounted to 0.106.

For ATGAGAGG, the “PBM E-score” value was -0.151.

For the sequence TACGACAA, the “PBM E-score” value was 0.455.

For the sequence AGAAGGCA, the “PBM E-score” value is -0.166.

In the case of ATAAACGA, the “PBM E-score” value stood at 0.484.

As to GTAGGGGA, the “PBM E-score” value was -0.206.

As for CGTAGTAG, the “PBM E-score” value amounted to 0.109.

As to CACCGTAC, the “PBM E-score” value is 0.4.

For CCGTTCCA, the “PBM E-score” value stood at 0.373.

As for CTCCCGTC, the “PBM E-score” value stood at 0.121.

On to ACGGTACT, for which the “PBM E-score” value is 0.0921.

ACTTTACA: the “PBM E-score” value was -0.00715.

On to TAGTACGA, for which the “PBM E-score” value stood at 0.443.

On to AGATAGCT, for which the “PBM E-score” value was -0.0945.

GCCGTTCA: the “PBM E-score” value is 0.229.

As for AACCGTAT, the “PBM E-score” value was 0.341.

Take GGTGCCAA: the “PBM E-score” value is -0.179.

For GATCGATC, the “PBM E-score” value is 0.171.

With ACCGACGT, the “PBM E-score” value came out at 0.329.

AAGTATAT: the “PBM E-score” value was 0.0727.

Consider AATGCAGA, for which the “PBM E-score” value stood at -0.0678.

Turning to TATGCAGA, the “PBM E-score” value was 0.0611.

Take GACGACCC: the “PBM E-score” value was found to be -0.108.

For GAGTCTAA, the “PBM E-score” value is -0.115.

In the case of CTCAGTTA, the “PBM E-score” value was -0.187.

In the case of ACGAGTGG, the “PBM E-score” value is 0.331.

Regarding CCGTTTAG, the “PBM E-score” value was 0.433.

In the case of ACATGGGC, the “PBM E-score” value was -0.263.

For ATTTATAA, the “PBM E-score” value is 0.0523.

Consider ACGTAGCA, for which the “PBM E-score” value was determined as 0.0433.

As to GTTACACA, the “PBM E-score” value was determined as -0.0371.

On to CGTTCATA, for which the “PBM E-score” value turned out to be 0.386.

Regarding AACGAAAA, the “PBM E-score” value is 0.364.

With CCATTAGC, the “PBM E-score” value worked out at -0.0326.

As for CGGAACAA, the “PBM E-score” value is 0.168.

CGGCTCCC: the “PBM E-score” value was found to be -0.0756.

Consider CCTACGGA, for which the “PBM E-score” value is -0.34.

Turning to AACGAACT, the “PBM E-score” value was found to be 0.354.

For CGTACGTC, the “PBM E-score” value came out at 0.356.

Consider CACGTATA, for which the “PBM E-score” value stood at 0.386.

Consider CGGCGAAA, for which the “PBM E-score” value turned out to be 0.0597.

As for CGAACGTC, the “PBM E-score” value is 0.0995.

For GAGTATAC, the “PBM E-score” value was 0.286.

Take ACGAGCAA: the “PBM E-score” value came out at 0.288.

Take AGTACTAT: the “PBM E-score” value came out at 0.0505.

TCTCCTAA: the “PBM E-score” value was -0.203.

With TGAACAAA, the “PBM E-score” value stood at 0.165.

Turning to AGCAATAG, the “PBM E-score” value worked out at -0.0955.

Take CATACAAA: the “PBM E-score” value was -0.0105.

For AACGTCGT, the “PBM E-score” value was determined as 0.37.

For AACACAAT, the “PBM E-score” value came out at -0.00044.

Regarding ACTCGTCT, the “PBM E-score” value is 0.172.

Take TCAACTGA: the “PBM E-score” value is -0.205.

On to AGATGGCG, for which the “PBM E-score” value was determined as -0.102.

As to GGAACGGA, the “PBM E-score” value was 0.435.

Take AGTACCGC: the “PBM E-score” value came out at 0.148.

In the case of ACTATACG, the “PBM E-score” value was found to be 0.463.

For TACGAGAA, the “PBM E-score” value was determined as 0.462.

With GAAAACGA, the “PBM E-score” value came to 0.306.

Turning to AATACCGT, the “PBM E-score” value is 0.197.

Turning to ACGTAGTC, the “PBM E-score” value is -0.158.

As to CGTTCCGC, the “PBM E-score” value was 0.458.

Turning to CCGTATTA, the “PBM E-score” value was 0.316.

As for CCCGGGAA, the “PBM E-score” value is -0.0348.

Turning to TAAACGTA, the “PBM E-score” value was determined as 0.38.

In the case of CTCGTACA, the “PBM E-score” value came out at 0.489.

Turning to CAAGACTC, the “PBM E-score” value was -0.126.

On to GACCAGGA, for which the “PBM E-score” value was found to be -0.0856.

As for GCGTAACA, the “PBM E-score” value was 0.00254.

Regarding CTTGCCGA, the “PBM E-score” value is -0.0634.

In the case of GGTTCCTA, the “PBM E-score” value is -0.128.

Take CGTCGTGA: the “PBM E-score” value was found to be 0.117.

Regarding GCATACAA, the “PBM E-score” value is 0.0278.

Regarding CGCTACGC, the “PBM E-score” value was 0.138.

As to GAGTCGGA, the “PBM E-score” value was 0.0868.

On to ACATACGG, for which the “PBM E-score” value was 0.321.

On to ACGAGATG, for which the “PBM E-score” value turned out to be 0.365.

As to CTCACGAA, the “PBM E-score” value stood at 0.128.

For the sequence AGCGCACG, the “PBM E-score” value came to 0.097.

For GTCCTGGA, the “PBM E-score” value is -0.225.

As for ATTCTAAC, the “PBM E-score” value was -0.0713.

Turning to CTCACGAC, the “PBM E-score” value is -0.0734.

As for AGGGAACG, the “PBM E-score” value is 0.465.

Take ACGAACGC: the “PBM E-score” value was found to be 0.362.
